Experimental data: the supplement of paper PMC10849652
Targets with a hit are over-represented here; the source holds about 8,800 in all. About 0.5% of all pairs of compound and target were hits.

Experiments:
Experiment in all cases: log2 fold change, soluble protein after heating vs DMSO (PISA); higher = thermal stabilisation; K562 lysate, 10 uM; active = over 0.2 and 3.5 SD of the protein, either way, in both replicates (recomputed)
erlotinib = compound: C#Cc1cccc(Nc2ncnc3cc(OCCOC)c(OCCOC)cc23)c1 [erlotinib]
In short: (§1)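 K562 pellets were dounce-homogenised in PBS pH 7.4 containing 1 mM MgCl2, and the crude extract, at 1 mg/mL protein, was exposed to 10 μM compound for 30 min. Aliquots were heated for 3 min across 48°C-58°C, pooled, brought to 0.5% NP-40 at 4°C and spun at 21,000xg for 90 min, with the supernatant taken as soluble protein. TMTpro 16plex LC-MS/MS with equalised channel sums quantified that protein. Values are log-two fold changes in thermal stability relative to solvent controls, taken from duplicates.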

[1] = compound: C/C(=N\NC(=O)C1=CC(=CC=C1)S(=O)(=O)N2CCOCC2)/C3=C(C=CC(=C3)Cl)O
In short: as §1

[2] = compound: C1=CC(=CC=C1C2=NC3=C(N2)C=C(C=C3)C(=O)N)OC4=CC=C(C=C4)Cl
In short: as §1

[3] = compound: C1=CC2=C(C=CC(=C2)/C=C\3/C(=O)NC(=NCC4=CC=CS4)S3)N=C1
In short: as §1

[4] = compound: C1=CC2=NC=CN=C2C=C1/C=C/3\C(=O)NC(=O)S3
In short: as §1

[5] = compound: C1=CC=C(C=C1)C2=NC(=C(N2)C3=CC=NC=C3)C4=CC(=C(C=C4)Cl)O
In short: as §1

[6] = compound: C1=CC=C2C(=C1)C3=NNC4=CC=CC(=C43)C2=O
In short: as §1

[7] = compound: C1CCN(C1)C(=O)NC2=CC=CC(=C2)NC3=NC=C(C(=N3)NCCC4=CN=CN4)Br
In short: as §1

[8] = compound: C1CN(CCC1(CC2=CC=C(C=C2)Cl)N)C3=NC=NC4=C3C=CN4
In short: as §1

IRAK-1-4 Inhibitor I = compound: C1COCCN1CCN2C3=CC=CC=C3N=C2NC(=O)C4=CC(=CC=C4)[N+](=O)[O-] [IRAK-1-4 Inhibitor I]
In short: as §1

ibrutinib = compound: C=CC(=O)N1CCC[C@@H](n2nc(-c3ccc(Oc4ccccc4)cc3)c3c(N)ncnc32)C1 [ibrutinib]
In short: as §1

[9] = compound: CC(=O)c1cnc2ccc(-c3cc(Cl)c(O)c(Cl)c3)nc2c1N[C@H]1CC[C@H](CN(C)C)CC1
In short: as §1

ralimetinib = compound: CC(C)(C)Cn1c(N)nc2ccc(-c3[nH]c(C(C)(C)C)nc3-c3ccc(F)cc3)nc21 [ralimetinib]
In short: as §1

[10] = compound: CC(C)(O)CC(=O)NCCn1ccc2ncnc(Nc3ccc(Oc4cccc(C(F)(F)F)c4)c(Cl)c3)c21
In short: as §1

[11] = compound: CC(C)C1=C2N=C(C=C(N2N=C1)NCC3=CC=CC=C3)NCCCCCCN
In short: as §1

[12] = compound: CC1=C(C(CC(=O)N1)C2=CC=C(C=C2)C(F)(F)F)C(=O)NC3=C(C=C4C(=C3)C=NN4)F
In short: as §1

[13] = compound: CC1=C(C2=C(C=C1)C(=O)C3=CC=CC=C3N2CCCN)C
In short: as §1

[14] = compound: CC1=C(C=C(C=C1)NC(=O)C2=CC(=CC=C2)C(C)(C)C#N)NC3=CC4=C(C=C3)N=CN(C4=O)C
In short: as §1

[15] = compound: CC1=C(C=C(C=C1)NC(=O)C2=CC(=CC=C2)N(C)C)NC(=O)C3=CC=C(C=C3)O
In short: as §1

[16] = compound: CC1=CC=C(C=C1)SC2=C3C=C(SC3=CN=C2)C(=O)N
In short: as §1

Measured: log2 fold change

CSNK2B (UniProt P67870)
active: [4] 0.33 | [9] 0.408
inactive: erlotinib 0.045 | [1] -0.107 | [2] -0.039 | [3] 0.151 | [5] -0.012 | [6] 0.198 | [7] 0.145 | [8] 0.041 | IRAK-1-4 Inhibitor I 0.021 | ibrutinib -0.004 | ralimetinib 0.003 | [10] -0.013 | [11] 0 | [12] -0.054 | [13] 0.114 | [14] -0.004 | [15] -0.015 | [16] -0.016

DHFR (UniProt P00374)
Chain of UniProt P00374 (P00374 whole entry, looked up): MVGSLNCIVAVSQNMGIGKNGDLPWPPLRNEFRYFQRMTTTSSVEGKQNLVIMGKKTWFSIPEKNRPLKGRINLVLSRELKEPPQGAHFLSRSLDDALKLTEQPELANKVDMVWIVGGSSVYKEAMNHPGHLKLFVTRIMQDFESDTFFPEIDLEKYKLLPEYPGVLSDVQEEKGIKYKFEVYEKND
inactive: erlotinib 0.031 | [1] 0.046 | [2] -0.023 | [3] -0.019 | [4] 0.045 | [5] 0.025 | [6] -0.01 | [7] 0.034 | [8] 0.019 | IRAK-1-4 Inhibitor I -0.055 | ibrutinib -0.013 | [9] 0.155 | ralimetinib -0.058 | [10] 0.016 | [11] 0.024 | [12] -0.018 | [13] -0.013 | [14] -0.029 | [15] 0.025 | [16] 0.033

COG7 (UniProt P83436)
inactive: erlotinib 0.026 | [1] -0.007 | [2] -0.025 | [3] 0.034 | [4] 0.012 | [5] 0.006 | [6] -0.037 | [7] -0.022 | [8] 0.05 | IRAK-1-4 Inhibitor I -0.039 | ibrutinib -0.04 | [9] -0.012 | ralimetinib 0.03 | [10] 0.006 | [11] -0.049 | [12] -0.034 | [13] -0.001 | [14] -0.029 | [15] 0.058 | [16] -0.007

CYP51A1 (UniProt Q16850)
Chain of UniProt Q16850 (Q16850 whole entry, looked up): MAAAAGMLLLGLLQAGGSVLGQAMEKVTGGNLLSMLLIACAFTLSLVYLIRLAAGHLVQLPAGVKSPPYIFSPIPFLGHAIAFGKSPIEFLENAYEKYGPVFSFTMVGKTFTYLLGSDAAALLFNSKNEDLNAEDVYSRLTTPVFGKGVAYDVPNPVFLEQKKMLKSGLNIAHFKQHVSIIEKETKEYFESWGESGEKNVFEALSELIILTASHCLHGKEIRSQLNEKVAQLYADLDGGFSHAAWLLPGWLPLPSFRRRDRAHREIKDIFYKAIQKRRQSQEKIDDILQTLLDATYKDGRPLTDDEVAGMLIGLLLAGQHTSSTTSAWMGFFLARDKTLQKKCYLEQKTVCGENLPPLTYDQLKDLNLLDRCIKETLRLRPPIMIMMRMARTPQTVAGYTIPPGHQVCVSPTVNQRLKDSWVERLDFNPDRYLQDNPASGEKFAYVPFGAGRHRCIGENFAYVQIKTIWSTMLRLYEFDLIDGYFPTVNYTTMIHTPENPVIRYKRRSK
active: ibrutinib 0.601
inactive: erlotinib -0.029 | [1] 0.045 | [2] 0.193 | [3] 0.058 | [4] -0.087 | [5] -0.041 | [6] 0.118 | [7] -0.092 | [8] -0.023 | IRAK-1-4 Inhibitor I 0.043 | [9] -0.025 | ralimetinib -0.025 | [10] 0.101 | [11] 0.038 | [12] -0.017 | [13] -0.031 | [14] -0.093 | [15] 0.014 | [16] -0.099

DLGAP5 (UniProt Q15398)
Chain of UniProt Q15398 (Q15398 whole entry, looked up): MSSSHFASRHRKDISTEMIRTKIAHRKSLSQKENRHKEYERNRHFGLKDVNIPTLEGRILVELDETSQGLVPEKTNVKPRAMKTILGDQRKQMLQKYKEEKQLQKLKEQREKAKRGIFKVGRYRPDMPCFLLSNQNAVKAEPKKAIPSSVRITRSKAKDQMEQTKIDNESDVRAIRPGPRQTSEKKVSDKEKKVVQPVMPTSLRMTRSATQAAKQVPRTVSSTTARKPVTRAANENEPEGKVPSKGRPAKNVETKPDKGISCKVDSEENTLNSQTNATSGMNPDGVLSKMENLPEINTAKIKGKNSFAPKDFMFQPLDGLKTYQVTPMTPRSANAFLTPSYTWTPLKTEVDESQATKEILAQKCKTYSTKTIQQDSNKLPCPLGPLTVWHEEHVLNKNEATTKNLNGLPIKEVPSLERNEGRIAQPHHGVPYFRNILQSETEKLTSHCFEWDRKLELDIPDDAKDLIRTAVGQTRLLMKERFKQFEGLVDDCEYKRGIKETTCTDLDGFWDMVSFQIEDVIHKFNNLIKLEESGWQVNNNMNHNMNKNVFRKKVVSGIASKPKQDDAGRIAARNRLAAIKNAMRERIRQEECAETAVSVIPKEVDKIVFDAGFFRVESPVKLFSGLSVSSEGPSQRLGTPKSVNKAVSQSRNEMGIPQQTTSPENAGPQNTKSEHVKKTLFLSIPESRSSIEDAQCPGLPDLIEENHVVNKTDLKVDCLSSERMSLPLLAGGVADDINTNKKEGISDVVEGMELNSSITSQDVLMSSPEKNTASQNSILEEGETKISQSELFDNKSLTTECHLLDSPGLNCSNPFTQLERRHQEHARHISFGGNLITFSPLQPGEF
inactive: erlotinib -0.015 | [1] 0.023 | [2] -0.006 | [3] -0.024 | [4] -0.02 | [5] 0.026 | [6] -0.021 | [7] -0.013 | [8] -0.013 | IRAK-1-4 Inhibitor I -0.009 | ibrutinib 0.004 | [9] 0.02 | ralimetinib -0.018 | [10] 0.005 | [11] -0.036 | [12] -0.009 | [13] -0.007 | [14] -0.012 | [15] 0.016 | [16] -0.003

CMTM3 (UniProt Q96MX0)
inactive: erlotinib 0.002 | [1] -0.112 | [2] 0.053 | [3] -0.084 | [4] -0.009 | [5] -0.011 | [6] -0.019 | [7] -0.083 | [8] -0.089 | IRAK-1-4 Inhibitor I -0.012 | ibrutinib -0.036 | [9] 0.036 | ralimetinib 0.093 | [10] 0.104 | [11] -0.022 | [12] 0.052 | [13] -0.06 | [14] 0.06 | [15] -0.039 | [16] -0.016

CHORDC1 (UniProt Q9UHD1)
Chain of UniProt Q9UHD1 (Q9UHD1 whole entry, looked up): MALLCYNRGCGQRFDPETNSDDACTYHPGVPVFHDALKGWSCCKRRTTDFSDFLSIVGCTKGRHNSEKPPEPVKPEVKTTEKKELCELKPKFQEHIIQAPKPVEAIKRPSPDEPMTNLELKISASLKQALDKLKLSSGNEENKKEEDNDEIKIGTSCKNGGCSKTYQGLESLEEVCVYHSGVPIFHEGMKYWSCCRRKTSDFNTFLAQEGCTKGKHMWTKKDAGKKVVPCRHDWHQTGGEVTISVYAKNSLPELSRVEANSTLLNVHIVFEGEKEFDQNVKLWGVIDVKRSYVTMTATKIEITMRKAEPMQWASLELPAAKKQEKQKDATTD
inactive: erlotinib 0.015 | [1] 0.007 | [2] 0.017 | [3] 0.001 | [4] 0.004 | [5] 0.002 | [6] 0.005 | [7] -0.007 | [8] 0.015 | IRAK-1-4 Inhibitor I -0.016 | ibrutinib -0.002 | [9] 0.004 | ralimetinib -0.009 | [10] -0.001 | [11] -0.032 | [12] -0.009 | [13] 0.001 | [14] 0.023 | [15] 0.033 | [16] 0.006

CKAP5 (UniProt Q14008)
inactive: erlotinib 0.018 | [1] 0.003 | [2] 0.005 | [3] -0.01 | [4] -0.009 | [5] 0.002 | [6] -0.055 | [7] -0.015 | [8] 0.004 | IRAK-1-4 Inhibitor I 0.001 | ibrutinib -0.024 | [9] -0.008 | ralimetinib 0.015 | [10] -0.012 | [11] -0.007 | [12] 0.007 | [13] 0.005 | [14] -0.013 | [15] 0.023 | [16] 0.006

DNAJC3 (UniProt Q13217)
inactive: erlotinib -0.002 | [1] -0.057 | [2] 0.06 | [3] 0.008 | [4] -0.021 | [5] -0.032 | [6] -0.02 | [7] -0.033 | [8] -0.047 | IRAK-1-4 Inhibitor I 0.011 | ibrutinib 0.009 | [9] -0.004 | ralimetinib -0.022 | [10] 0.007 | [11] -0.021 | [12] 0.024 | [13] 0.006 | [14] -0.011 | [15] -0.054 | [16] -0.018

CLIP1 isoform 1 (UniProt P30622)
inactive: erlotinib -0.025 | [1] -0.026 | [2] 0.019 | [3] -0.005 | [4] -0.018 | [5] 0.005 | [6] 0.002 | [7] 0 | [8] -0.012 | IRAK-1-4 Inhibitor I 0.007 | [9] -0.005 | ralimetinib 0.004 | [10] 0 | [11] -0.008 | [12] -0.01 | [13] -0.016 | [14] 0.006 | [15] 0.003 | [16] -0.004

CLASP1 (UniProt Q7Z460)
Chain of UniProt Q7Z460 (Q7Z460 whole entry, looked up): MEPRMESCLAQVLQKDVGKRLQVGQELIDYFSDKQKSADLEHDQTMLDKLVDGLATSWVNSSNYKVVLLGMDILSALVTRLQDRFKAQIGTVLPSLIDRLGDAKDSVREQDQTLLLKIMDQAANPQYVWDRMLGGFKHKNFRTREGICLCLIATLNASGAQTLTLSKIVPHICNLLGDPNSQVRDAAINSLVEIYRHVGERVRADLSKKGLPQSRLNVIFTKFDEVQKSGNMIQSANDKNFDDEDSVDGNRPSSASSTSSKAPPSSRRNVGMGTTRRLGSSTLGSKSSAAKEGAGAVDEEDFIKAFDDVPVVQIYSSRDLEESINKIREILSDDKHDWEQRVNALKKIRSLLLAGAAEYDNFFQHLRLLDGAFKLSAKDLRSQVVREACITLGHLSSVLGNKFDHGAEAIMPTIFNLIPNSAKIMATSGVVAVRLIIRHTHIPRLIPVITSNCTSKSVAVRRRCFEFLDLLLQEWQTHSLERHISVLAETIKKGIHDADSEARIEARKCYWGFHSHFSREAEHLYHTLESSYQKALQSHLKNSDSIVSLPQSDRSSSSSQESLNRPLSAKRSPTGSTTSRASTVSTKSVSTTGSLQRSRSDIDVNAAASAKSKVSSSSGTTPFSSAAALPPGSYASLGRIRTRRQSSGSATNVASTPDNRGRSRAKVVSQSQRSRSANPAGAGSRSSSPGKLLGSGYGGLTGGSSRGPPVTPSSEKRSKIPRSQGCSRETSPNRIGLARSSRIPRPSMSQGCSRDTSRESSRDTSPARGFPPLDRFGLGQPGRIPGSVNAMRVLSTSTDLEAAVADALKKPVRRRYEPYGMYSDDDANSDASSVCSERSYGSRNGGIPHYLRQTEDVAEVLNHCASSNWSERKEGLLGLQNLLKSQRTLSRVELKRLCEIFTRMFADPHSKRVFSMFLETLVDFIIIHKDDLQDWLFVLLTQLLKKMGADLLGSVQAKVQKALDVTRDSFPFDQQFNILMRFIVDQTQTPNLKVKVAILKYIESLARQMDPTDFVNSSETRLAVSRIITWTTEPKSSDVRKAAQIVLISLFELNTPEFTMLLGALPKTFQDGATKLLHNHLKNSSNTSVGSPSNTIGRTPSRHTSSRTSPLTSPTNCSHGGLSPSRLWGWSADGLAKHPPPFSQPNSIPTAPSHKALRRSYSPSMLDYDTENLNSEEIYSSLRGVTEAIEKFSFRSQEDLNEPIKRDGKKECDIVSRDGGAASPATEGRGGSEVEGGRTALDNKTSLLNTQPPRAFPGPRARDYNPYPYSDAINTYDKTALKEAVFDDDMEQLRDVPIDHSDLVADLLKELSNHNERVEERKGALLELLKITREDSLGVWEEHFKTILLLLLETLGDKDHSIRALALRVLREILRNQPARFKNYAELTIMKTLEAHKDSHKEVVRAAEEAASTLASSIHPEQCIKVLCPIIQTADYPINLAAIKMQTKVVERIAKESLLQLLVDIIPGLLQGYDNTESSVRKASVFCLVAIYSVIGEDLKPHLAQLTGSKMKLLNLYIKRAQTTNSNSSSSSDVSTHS
inactive: erlotinib 0.042 | [1] 0.082 | [2] -0.029 | [3] -0.022 | [4] 0.01 | [5] 0.026 | [6] -0.041 | [7] -0.035 | [8] 0.02 | IRAK-1-4 Inhibitor I 0.029 | [9] 0.013 | ralimetinib 0.02 | [10] 0.024 | [11] 0.01 | [12] 0.018 | [13] 0.004 | [14] 0.02 | [15] 0.036 | [16] 0.001

CLPTM1L (UniProt Q96KA5)
inactive: erlotinib -0.019 | [1] 0.014 | [2] -0.143 | [3] -0.01 | [4] 0.009 | [5] -0.052 | [6] -0.197 | [7] -0.059 | [8] 0.091 | IRAK-1-4 Inhibitor I -0.01 | [9] -0.011 | ralimetinib 0.041 | [10] -0.041 | [11] 0.048 | [12] 0.058 | [13] 0.081 | [14] -0.024 | [15] 0.039 | [16] -0.005

DGCR8 (UniProt Q8WYQ5)
Chain of UniProt Q8WYQ5 (Q8WYQ5 whole entry, looked up): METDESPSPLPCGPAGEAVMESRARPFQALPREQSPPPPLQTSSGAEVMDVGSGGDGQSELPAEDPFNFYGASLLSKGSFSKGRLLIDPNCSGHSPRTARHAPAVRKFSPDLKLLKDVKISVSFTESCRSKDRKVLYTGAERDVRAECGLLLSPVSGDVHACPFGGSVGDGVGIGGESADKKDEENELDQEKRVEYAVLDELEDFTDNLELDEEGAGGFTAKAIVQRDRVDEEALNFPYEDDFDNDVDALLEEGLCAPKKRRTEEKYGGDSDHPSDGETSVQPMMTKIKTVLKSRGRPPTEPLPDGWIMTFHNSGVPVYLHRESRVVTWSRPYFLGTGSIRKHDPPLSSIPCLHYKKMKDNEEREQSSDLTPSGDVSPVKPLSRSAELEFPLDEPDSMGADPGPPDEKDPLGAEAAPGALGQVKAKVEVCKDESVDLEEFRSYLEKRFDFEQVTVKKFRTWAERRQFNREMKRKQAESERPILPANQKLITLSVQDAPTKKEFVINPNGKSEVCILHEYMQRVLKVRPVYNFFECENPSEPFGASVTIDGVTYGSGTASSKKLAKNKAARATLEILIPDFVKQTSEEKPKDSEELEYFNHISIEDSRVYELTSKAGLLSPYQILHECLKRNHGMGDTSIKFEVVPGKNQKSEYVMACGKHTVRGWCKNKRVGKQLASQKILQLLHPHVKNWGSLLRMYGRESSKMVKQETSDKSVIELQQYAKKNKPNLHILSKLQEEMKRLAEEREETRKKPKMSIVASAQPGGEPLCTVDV
inactive: erlotinib 0.045 | [1] -0.026 | [2] 0.019 | [3] 0.023 | [4] -0.057 | [5] 0.002 | [6] -0.011 | [7] -0.019 | [8] 0 | IRAK-1-4 Inhibitor I -0.038 | ibrutinib 0.031 | [9] -0.049 | ralimetinib 0.014 | [10] -0.014 | [11] 0.015 | [12] 0.02 | [13] -0.018 | [14] -0.219 | [15] 0.071 | [16] -0.006

CLCN3 isoform 2 (UniProt P51790)
inactive: erlotinib 0.003 | [1] 0.083 | [2] -0.061 | [3] -0.005 | [4] -0.004 | [5] -0.042 | [6] 0.013 | [7] -0.032 | [8] 0.029 | IRAK-1-4 Inhibitor I 0.068 | [9] 0.029 | ralimetinib 0.02 | [10] -0.032 | [11] -0.035 | [12] -0.017 | [13] -0.066 | [14] 0.029 | [15] 0.048 | [16] -0.013

CLPB isoform 2 (UniProt Q9H078)
inactive: erlotinib 0.023 | [1] -0.029 | [2] -0.028 | [3] 0.02 | [4] -0.047 | [5] -0.018 | [6] 0.006 | [7] 0.022 | [8] 0.055 | IRAK-1-4 Inhibitor I -0.002 | [9] -0.016 | ralimetinib 0.002 | [10] -0.024 | [11] -0.006 | [12] 0.002 | [13] -0.054 | [14] -0.011 | [15] 0.025 | [16] 0.012

CNNM2 (UniProt Q9H8M5)
Chain of UniProt Q9H8M5 (Q9H8M5 whole entry, looked up): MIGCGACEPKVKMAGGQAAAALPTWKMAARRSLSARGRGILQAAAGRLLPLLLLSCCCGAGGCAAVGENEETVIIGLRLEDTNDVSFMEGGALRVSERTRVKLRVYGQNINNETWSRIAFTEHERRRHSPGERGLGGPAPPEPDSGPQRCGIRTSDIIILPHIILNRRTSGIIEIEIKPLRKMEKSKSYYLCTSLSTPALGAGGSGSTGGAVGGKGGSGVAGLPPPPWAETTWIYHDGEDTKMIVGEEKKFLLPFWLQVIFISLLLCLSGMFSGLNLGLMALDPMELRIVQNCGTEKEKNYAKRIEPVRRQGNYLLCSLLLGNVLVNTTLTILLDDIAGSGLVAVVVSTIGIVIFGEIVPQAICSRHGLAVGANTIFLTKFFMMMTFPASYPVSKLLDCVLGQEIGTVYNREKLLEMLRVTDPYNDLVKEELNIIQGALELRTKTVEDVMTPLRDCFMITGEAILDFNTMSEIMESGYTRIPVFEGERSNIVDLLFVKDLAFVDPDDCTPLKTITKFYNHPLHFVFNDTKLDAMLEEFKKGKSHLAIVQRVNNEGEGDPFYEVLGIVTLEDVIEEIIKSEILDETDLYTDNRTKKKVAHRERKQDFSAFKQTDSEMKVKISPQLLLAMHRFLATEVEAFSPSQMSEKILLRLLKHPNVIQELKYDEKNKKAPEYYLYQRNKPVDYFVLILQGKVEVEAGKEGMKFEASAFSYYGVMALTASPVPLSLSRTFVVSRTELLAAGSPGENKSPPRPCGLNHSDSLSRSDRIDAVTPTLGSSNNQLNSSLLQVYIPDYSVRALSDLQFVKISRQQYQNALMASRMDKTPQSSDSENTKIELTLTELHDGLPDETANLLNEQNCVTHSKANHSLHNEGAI
active: [10] 0.348
inactive: erlotinib -0.109 | [1] -0.206 | [2] 0.038 | [3] 0.058 | [5] -0.106 | [6] -0.029 | [7] 0.045 | [8] 0.201 | IRAK-1-4 Inhibitor I 0.098 | [9] 0.004 | ralimetinib 0.31 | [11] 0.048 | [13] -0.031 | [14] -0.054 | [15] -0.157 | [16] -0.015
